Measurements taken from PubChem BioAssay (NCATS).
Several values for one entry are separate records, joined by “and”; a condition that tells them apart may be missing. Equal values may be shown once. Results filed as inconclusive are left out. Activity calls are given as the source filed them. Calls follow the shape of the dose curve; as a rule, active = well fitted curve in the direction sought with a large enough effect; inconclusive = small, poorly fitted or top-dose-only effect, or another doubt; inactive = no such curve, though single readings can be large; an effect the other way counts as inactive or inconclusive.

System: Zika virus NS2B-NS3 protease
Assay: Primary screen GU AMC qHTS for Zika virus inhibitors (AID 1347154); also: nearly all actives have a fitted effect of over 70% in size; also: potency is read from the fitted curve at half-maximal effect;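 as to activity change, negative = inhibition: 0% = no-inhibitor control and -100% = no-enzyme control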
Conditions: Zika NS2B-NS3 unlinked protease, AMC fluorogenic substrate; series mostly up to 54.1 µM; activity change, negative = inhibition: at the top concentration
In short: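 Unlinked Zika NS2B hydrophilic domain/NS3 protease domain noncovalent complex (25 nM final) in 10 mM Tris-HCl pH 8.0, 0.01% Tween 20, with AMC peptide substrate. Fluorescence (ex 340, em 450 nm) change over 15 min, room temperature; percent inhibition fitted to 4-parameter Hill equation.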

SMILES	activity change, negative = inhibition	Potency
Cc1c[nH]c(C=C2C(=O)Nc3ccccc32)c1CCC(=O)O	-16.6% (inactive)	
NC1CCC(Nc2nc(Nc3ccc(C(=O)N4CCCCC4)cc3)c3ncn(-c4cccc(F)c4)c3n2)CC1 (stereo unspecified)	2.5% (inactive)	
O=c1c(-c2ccc(O)cc2)coc2cc(OC3O[C@H](CO)[C@H](O)[C@H](O)[C@H]3O)cc(O)c12 (stereo partly specified)	-18.5% (inactive)	
CO[C@H]1C[C@@H]2CC[C@@H](C)[C@@](O)(O2)C(=O)C(=O)N2CCCC[C@@H]2C(=O)O[C@H]([C@H](C)C[C@@H]2CC[C@H](OC(=O)C(C)(CO)CO)[C@H](OC)C2)CC(=O)[C@H](C)C=C(C)[C@@H](O)[C@@H](OC)C(=O)[C@H](C)C[C@H](C)C=CC=CC=C1C	6.27% (inactive)	
COc1ccc(-c2coc3cc(O)cc(O)c3c2=O)cc1	-1.32% (inactive)	
c1cc(-c2sc(-c3ccncc3)c(-c3ccncc3)c2-c2ccncc2)ccn1	-0.495% (inactive)	
NC(=O)c1cccc2[nH]c(-c3ccc([C@H]4CCCN4)cc3F)nc12		24.1 µM (active)
N#CC1(c2ccc(NC(=O)c3cccnc3NCc3ccncc3)cc2)CCCC1	-4.91% (inactive)	
O=C(O)c1ccc(-c2cc3cccnc3c(-c3ccc4nonc4c3)n2)cc1	7.8% (inactive)	
C[C@]12CCC3c4ccc(O)cc4CCC3C1CCC2=O (stereo partly specified)	9.11% (inactive)	
NS(=O)(=O)c1cccc2c1C(=O)c1cccc(O)c1C2=O	6.04% (inactive)	
O=c1c(-c2ccc(O)cc2)coc2cc(O[C@@H]3O[C@H](CO)[C@H](O)[C@H](O)[C@H]3O)ccc12	10.6% (inactive)	

System: Zika virus NS2B-NS3 protease (unlinked complex)
Assay: Primary screen GU Rhodamine qHTS for Zika virus inhibitors: Unlinked NS2B-NS3 protease assay (AID 1347159); also: nearly all actives have a fitted effect of over 60% in size; also: potency is read from the fitted curve at half-maximal effect; as to activity change, negative = inhibition: % is scaled to controls: 0 for no effect and ±100 for the full control effect
Conditions: Recombinant ZIKV NS2B-NS3 protease, Rhodamine110 substrate fluorescence; series mostly up to 107 µM; activity change, negative = inhibition: at the top concentration
In short: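 Buffer 10 mM Tris-HCl pH 8.0, 0.01% Tween 20. Unlinked protease 25 nM; compound preincubation 15 min, RT, protected from light. Substrate Rhod110, 1.5 microM; ~15% conversion in 15 min.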

SMILES	activity change, negative = inhibition	Potency
CS(=O)c1ccc(-c2nc(-c3ccc(F)cc3)c(-c3ccncc3)[nH]2)cc1 (stereo unspecified)	-7.92% (inactive)	
NC(=O)c1ccc2nc(-c3ccc(Oc4ccc(Cl)cc4)cc3)[nH]c2c1	0% (inactive)	
COc1ccc2cc(-c3nc(-c4ccc(S(C)=O)cc4)[nH]c3-c3ccncc3)ccc2c1 (stereo unspecified)	-18.3% (inactive)	
CC1(C)CCC(CN2CCN(c3ccc(C(=O)NS(=O)(=O)c4ccc(NCC5CCOCC5)c([N+](=O)[O-])c4)c(Oc4cnc5[nH]ccc5c4)c3)CC2)=C(c2ccc(Cl)cc2)C1		2.24 µM (active)
NC(=O)c1cccc2[nH]c(-c3ccc([C@H]4CCCN4)cc3F)nc12	8.82% (inactive)	

System: Zika virus NS2B-NS3 protease (linked construct)
Assay: Primary screen NINDS Rhodamine qHTS for Zika virus inhibitors (AID 1347160); also: nearly all actives have a fitted effect of over 55% in size; also: potency is read from the fitted curve at half-maximal effect; as to activity change, negative = inhibition: % is scaled to controls: 0 for no effect and ±100 for the full control effect
Conditions: purified NS2B-NS3 protease, Rhodamine110 substrate fluorescence; series mostly up to 57.1 µM; activity change, negative = inhibition: at the top concentration; outcome: at the top concentration
In short: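 Aprotinin served as in-plate control. Conditions: 25 nM linked NS2B-NS3, pH 8.0 Tris buffer, titrated compounds, 15 min preincubation and 15 min reaction with 1.5 microM Rhod110 substrate at room temperature.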

SMILES	activity change, negative = inhibition	Potency
CS(=O)c1ccc(-c2nc(-c3ccc(F)cc3)c(-c3ccncc3)[nH]2)cc1 (stereo unspecified)	5.93% (inactive)	
COc1ccc2cc(-c3nc(-c4ccc(S(C)=O)cc4)[nH]c3-c3ccncc3)ccc2c1 (stereo unspecified)	5.96% (inactive)	
Cc1ccn(-c2ccc(-c3ncco3)cc2)c(=O)c1-c1ccc2nc(N)ncc2c1	-10.7% (inactive)	
CC1(C)CCC(CN2CCN(c3ccc(C(=O)NS(=O)(=O)c4ccc(NCC5CCOCC5)c([N+](=O)[O-])c4)c(Oc4cnc5[nH]ccc5c4)c3)CC2)=C(c2ccc(Cl)cc2)C1		3.98 µM (active)
NC(=O)c1cccc2[nH]c(-c3ccc([C@H]4CCCN4)cc3F)nc12	10.6% (inactive)	

System: not listed separately
Assay: Confirmatory screen NINDS Rhodamine qHTS for Zika virus inhibitors (AID 1347161); also: nearly all actives have a fitted effect of over 60% in size; also: potency is read from the fitted curve at half-maximal effect;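 as to activity change, negative = inhibition: purified Zika NS2B-NS3 protease with linked NS2B cofactor domain and Rhodamine110 peptide substrate; plate controls were no-inhibitor control for no effect and no-enzyme control for full effect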
Conditions: purified enzyme assay, Rhodamine110 substrate fluorescence, 15 min; series mostly up to 114 µM; activity change, negative = inhibition: at the top concentration
In short: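 Percent inhibition, normalized to uninhibited and enzyme-free controls, is fitted to a 4-parameter Hill equation. Fluorescence change comes from a 15-min cleavage of 1.5 microM bis-peptide Rhodamine110 substrate by 25 nM linked NS2B-NS3 at room temperature.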

SMILES	activity change, negative = inhibition	Potency
CS(=O)c1ccc(-c2nc(-c3ccc(F)cc3)c(-c3ccncc3)[nH]2)cc1 (stereo unspecified)	-34.8% (inactive)	
Cc1ccn(-c2ccc(-c3ncco3)cc2)c(=O)c1-c1ccc2nc(N)ncc2c1		49.3 µM (active)
CC1(C)CCC(CN2CCN(c3ccc(C(=O)NS(=O)(=O)c4ccc(NCC5CCOCC5)c([N+](=O)[O-])c4)c(Oc4cnc5[nH]ccc5c4)c3)CC2)=C(c2ccc(Cl)cc2)C1		1.24 µM (active) and 857 nM (active)
NC(=O)c1cccc2[nH]c(-c3ccc([C@H]4CCCN4)cc3F)nc12	-31.9% (inactive)	

System: not listed separately
Assay: Vero cells viability qHTS for Zika virus inhibitors (AID 1347167); also: % is scaled to controls: 0 for no effect and ±100 for the full control effect
Conditions: cytotoxicity counter-screen (Zika); series mostly up to 45.9 µM; activity change, negative = cytotoxicity: at the top concentration
In short: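 To flag cytotoxic protease inhibitors, viability is measured by ATP-dependent luminescence (CellTiter Glo) after cells attached overnight receive compound for 24 to 48 hours in DMEM with 4% FBS.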

SMILES	Potency	activity change, negative = cytotoxicity
CS(=O)c1ccc(-c2nc(-c3ccc(F)cc3)c(-c3ccncc3)[nH]2)cc1 (stereo unspecified)	inactive	
NC(=O)c1ccc2nc(-c3ccc(Oc4ccc(Cl)cc4)cc3)[nH]c2c1		-3.37% (inactive)
COc1ccc2cc(-c3nc(-c4ccc(S(C)=O)cc4)[nH]c3-c3ccncc3)ccc2c1 (stereo unspecified)		-3.24% (inactive)
Cc1ccn(-c2ccc(-c3ncco3)cc2)c(=O)c1-c1ccc2nc(N)ncc2c1		-10.3% (inactive)
NC(=O)c1cccc2[nH]c(-c3ccc([C@H]4CCCN4)cc3F)nc12		-7.86% (inactive)
